LmPK inh: qHTS Assay for Inhibitors of Leishmania Mexicana Pyruvate Kinase (LmPK). purified LmPK, Kinase-Glo ATP luminescence, 1 h. AID 1721, 2009. Potency, µM (titrated, usually from 57.5 µM), without a hit: top-dose activity change, negative = inhibition, most hits filed as inhibitors. hit rate 0.37% among 290,000
Target sequence (Q27686 whole entry, looked up): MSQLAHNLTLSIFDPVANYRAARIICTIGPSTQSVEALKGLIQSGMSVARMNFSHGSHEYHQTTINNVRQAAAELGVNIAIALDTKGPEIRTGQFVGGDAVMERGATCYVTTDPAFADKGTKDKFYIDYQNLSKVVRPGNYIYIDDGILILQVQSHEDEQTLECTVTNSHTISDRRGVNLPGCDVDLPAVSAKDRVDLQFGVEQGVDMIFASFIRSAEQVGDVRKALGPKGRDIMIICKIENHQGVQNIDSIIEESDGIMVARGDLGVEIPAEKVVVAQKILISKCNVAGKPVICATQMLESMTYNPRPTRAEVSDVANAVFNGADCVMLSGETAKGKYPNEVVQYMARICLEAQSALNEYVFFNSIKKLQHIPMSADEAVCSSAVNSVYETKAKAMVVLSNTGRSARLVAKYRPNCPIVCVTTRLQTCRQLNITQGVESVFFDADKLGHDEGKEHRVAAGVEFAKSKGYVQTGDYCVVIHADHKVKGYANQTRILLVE
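qHTS format; LmPK 0.1 nM; substrates PEP 0.5 mM and ADP 0.1 mM. One-hour room-temperature incubation, then coupled luciferase luminescence; 0.5 nM enzyme wells mark activation.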
RE007 growth inh: qHTS Assay for Inhibitors of the HIV-1 protein Vpr; hit rate 0.21% among 360,000; Potency, µM (doses to about 92.2 µM), without a hit: at the highest dose activity change, negative = less growth, hits mostly inhibitors; S. pombe RE007 Vpr strain, BacTiter-Glo ATP luminescence, 24 h; active means well fitted falling curve with a large enough effect; inconclusive means small, poorly fitted or top-dose-only effect; inactive means no such curve, though single readings can be large or run the other way; further: nearly all actives have a fitted effect of over 50% in size
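Fission yeast RE007 carrying one integrated HIV-1 vpr copy, seeded at OD 0.01 in PMG+AL medium with 23 nL pinned compound. Grown 24 h at 30 degrees; viability read by BacTiter-Glo luminescence after 5 min.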
Sm TGR block: qHTS Assay for the Inhibitors of Schistosoma Mansoni Peroxiredoxins. hit rate 3% among 360,000. purified TGR, DTNB reduction, TNB absorbance 405 nm. Schistosoma mansoni thioredoxin glutathione reductase (TGR), Q962Y6. AID 485364, 2010. Potency, µM (doses to about 114 µM), without a hit: top-dose activity change, negative = inhibition, hits mostly inhibitors; further: nearly all actives have a fitted effect of over 60% in size
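TGR 20 nM + NADPH 100 uM (dispensed conc.), cpd preinc 15 min RT; start with NADPH (500 uM addition) then DTNB (15 mM addition). Kinetic TNB absorbance, 405 nm filter. Four-parameter Hill fit across titration.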
Tb PYK inh: qHTS of Trypanosoma Brucei Inhibitors; TbPYK enzyme, Kinase-Glo Plus ATP luminescence, 45 min; pyruvate kinase (Trypanosoma brucei), Q57TT1; Potency, µM (highest dose often 76.8 µM), inactives show at the top dose activity, negative = inhibition, actives largely listed as inhibitors; AID 624173, 2012; hit rate 0.12% among 410,000; further: nearly all actives have a fitted effect of over 50% in size
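In this concentration-response screen, enzyme-free wells defined baseline while DMSO plates tracked drift. Each reaction combined TbPYK, substrate, compound and 130 uM ADP for 45 min at room temperature. Kinase-Glo Plus luminescence gave the signal.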
* hit, by the source's call; u = inconclusive; x = no result shown; [ ] = dose if it differs, or a comment. A selection: hits, their analogues and other compounds. The true share with any hit is near 3%. Unless noted, the call rests on the fitted dose curve; in most records, active means well fitted curve in the direction sought with a large enough effect; inconclusive means small, poorly fitted or top-dose-only effect, or another doubt; inactive means no such curve, though single readings can be large; an effect the other way counts as inactive or inconclusive. On the % scale 0 is the no-effect control and ±100 the full control effect; potency means the concentration at half of the fitted maximal effect.

SMILES	LmPK inh	RE007 growth inh	Sm TGR block	Tb PYK inh
CCOc1ccc(CN2CCNC(=O)C2CC(=O)NCc2cc(C)n(C)n2)cc1 (stereo not given)	-2%	-1%	u	9%
COc1ccc(NC(C)=[N+](C)CCNS(=O)(=O)c2ccc(Cl)cc2)cc1	9%	-4%	35µM*	u
COc1cc(CNCCN(C)C)c(Br)cc1OCC(=O)NCc1ccccc1	3%	-12%	-2%	2%
O=C(/C=C/c1ccco1)NCC1(c2ccccc2)CCCC1	-2%	53%	7.9µM*	-10%
Cn1c(C(=O)OCC(=O)NCc2ccco2)cc2sccc21	4%	8%	50µM*	-23%
O=C(N=Nc1c(O)[nH]c2ccccc12)c1ccco1	25µM*	-26%	4%	8%
N=C1N=C(N)c2cc3ccccc3cc21	x	x	x	3%[157 µM]
COC(=O)CCCC1=CC2=C(c3ccccc3)C(=O)C(C)(OC(=O)C3CCCC3)C(=O)C2=CN1Cc1ccco1 (stereo not given)	-2%[11.5 µM]	0%	22µM*	-3%
N#Cc1cnc(Nc2nc3ccccc3o2)nc1-c1ccccc1	-2%	-13%	1%	-11%
C[C@H](CCCC(C)(C)O)[C@H]1CC[C@H]2[C@@H]3CC=C4C[C@@H](O)CC[C@]4(C)[C@H]3CC[C@]12C	x	x	x	6%
CCN(C(=O)c1c(C)oc2ncn(CC(C)C)c(=O)c12)c1cccc(Cl)c1	x	x	1%	0%
N#CCN1CCN(CC(=O)c2ccc(Br)cc2)CC1	1%	-4%	11µM*	2%
Cc1ccccn1	x	x	x	-6%
O=C(NCCNC(=O)c1ccccc1)c1ccccc1	0%	-9%	-1%	3%
COc1cc(Br)c(C[N+]2(CCOCCC3CCC4CC3C4(C)C)CCOCC2)cc1OC (stereo not given)	x	x	x	0%
COc1cc(OC)c(C(=O)NCc2nc(-c3ccccc3)no2)cc1OC	x	x	-3%	3%
CCOc1ccccc1N(CC(=O)N1CCN(Cc2ccccc2)CC1)S(=O)(=O)c1ccccc1	x	-16%	x	4%
Cc1cccc(NC2=C(Cl)C(=O)OC2OC(=O)c2ccco2)c1 (stereo not given)	-1%	-11%	14µM*	2%
COc1ccc(-c2nc(S(=O)(=O)c3ccc(C)cc3)c(NCc3ccccc3)o2)cc1	x	x	13µM*	0%
Cc1oc(-c2ccccc2Cl)nc1Cn1c(SCc2cccc(F)c2)nc2cccnc21	x	x	-11%	5%
Cn1c(=O)c2c(c3ccccc31)OC(=O)CC2c1ccccc1 (stereo not given)	x	x	1%	6%
C/C=C(\C)C(=O)NCCN1C2=NC[C@H](Cc3ccc(O)cc3)N2C[C@H]1Cc1ccc(O)cc1	-3%	-9%	50µM*	2%
Cn1nnnc1Sc1ncnc2scc(-c3cc4ccccc4o3)c12	x	x	-21%	-6%
O=C1NC[C@H](CCCCN2C[C@H](Cc3ccc(O)cc3)N(CCC3CCCCC3)C(=O)C2=O)N(CCc2ccc(O)cc2)C1=O	x	7%	x	-1%
O=C1CN(C(=O)COC(=O)/C=C/c2ccco2)c2ccccc2N1	-5%	25%	u	-6%
SMILES	LmPK inh	RE007 growth inh	Sm TGR block	Tb PYK inh
O=C(NC1CCCCC1)c1cnn2c(C(F)(F)F)cc(-c3ccco3)nc12	-2%	3%	0%	-8%
COc1ccc(C(=O)CC2(O)C(=O)Nc3c(C)cccc32)c(OC)c1OC (stereo not given)	x	x	-1%	3%
Cc1c(NC(=O)c2ccco2)cccc1-c1nc2cccnc2s1	5%	-6%	20µM*	-1%
Cc1c(NC(=O)c2cc(=O)c3cc(Cl)ccc3o2)c(=O)n(-c2ccccc2)n1C	x	x	1%	-2%
CCOC(=O)c1ccc(N2C(=O)CC(SCC(N)C(=O)OCC)C2=O)cc1 (stereo not given)	5%	-18%	14µM*	-4%
Nc1nnc(SC2CC(=O)N(c3ccccc3)C2=O)s1 (stereo not given)	14%	28µM*	2.5µM*	-10%
CN(C)c1c(-c2ccccc2)cc(-c2ccccc2)[nH]c1=O	2%	x	16µM*	x
COc1ccccc1OCc1ccc(C(=O)NC(C)(C)C)o1	3%	-8%	u	1%
Cc1nc2sc(-c3ccccc3)cc2c(=O)n1N	7.1µM*	u	4%	u
O=C(Nc1ccccc1C(=O)NCCCN1CCOCC1)c1ccc(F)cc1	1%	-4%	89µM*	-3%
COc1ccc(NC(=O)c2oc3ccc(S(=O)(=O)N4CCC5(CC4)OCCO5)cc3c2C)cc1Cl	x	x	0%	-11%
CCN(CC)c1ccc(NC(=O)C2CCN(S(=O)(=O)c3cnc[nH]3)CC2)c(C)c1	x	x	8%	-8%
CCON=C(CC)C1=C(O)CC(c2c(C)cc(C)cc2C)CC1=O (stereo not given)	x	x	x	-9%[157 µM]
COc1cc(C2C3=C(CCCC3=O)Nc3ccc4ncccc4c32)ccc1O (stereo not given)	9%	-15%	-8%	-19%
CCOC(=O)C(C(=O)OCC)C(c1ccccc1)N1CCN(c2ccccc2)CC1 (stereo not given)	x	11%	x	-5%
Cc1cccc(CS(=O)(=O)Cc2ccc(C(=O)NCc3cccs3)o2)c1	10%	-11%	35µM*	2%
Cc1ccc(CONC(=O)c2cccc([N+](=O)[O-])c2)cc1	x	-7%	-23%	3%
O=C(O)C1C2C=CC(O2)C1C(=O)NCCC1=CCCCC1 (stereo not given)	-3%	-1%	22µM*	2%
CC(C)CN1CCC(=O)N([C@H](CSc2ccc(Br)cc2)Cc2ccccc2)CC1	-3%	5%	6.3µM*	4%
O=C(NCCN1CCCCC1)c1ccc(Cn2c(SCc3ccc(F)cc3)nc3cccnc32)cc1	x	x	2%	0%
O=C1CCCC2=C1C(c1cccc(O)c1)c1c(ccc3ncccc13)N2 (stereo not given)	2%	-15%	32µM*	-4%
CC(C)Oc1ccc(CNC(=O)CCCN2C(=O)c3cccnc3Oc3ccc(Cl)cc32)cc1	x	x	1%	5%[15.4 µM]
Cc1ccc(OCC(=O)Nc2ccc(S(=O)(=O)Nc3cc(C)nc(C)n3)cc2)c(Br)c1	x	x	-6%	-5%
CCOC(=O)C1=C(C)n2c(s/c(=C3\C(=O)Nc4ccccc43)c2=O)=NC1c1ccc(OC)cc1 (stereo not given)	-11%	-8%	25µM*	-28%
CN1CCN(Cc2c(O)ccc3cc(-c4ccccc4)c(=O)oc23)CC1	x	x	-12%	-3%
O=C(O)/C=C/c1ccc(S(=O)(=O)Nc2ccccc2C(=O)Nc2ccc(F)cc2)cc1	1%	1%	45µM*	-4%
COc1cc2c(cc1OC)C1O[C@](CCCCN3C(=O)c4ccccc4C3=O)(C2)OC2=C1C(=O)OC1(CCCCC1)C2	-8%[11.5 µM]	x	4.5µM*	x
Cc1ccc(NC(=O)c2c(C)oc3ncn(C)c(=O)c23)cc1F	x	x	3%	-1%

From PubChem
